Pf Dd2 inh: P. falciparum Dd2 growth inhibitors, primary screen, SYBR Green fluorescence, single dose replicates. 72 h; hits give low values. activity change, % at 10 µM. hit rate 2.3% among 94,000. AID 1159554, 2015; in the data active means activity change below about -80%
C diff HTS: C. difficile growth inhibitors, primary screen, HTS. Clostridium difficile clinical isolate growth, OD600, 24 h; hits give low values. growth activity, negative = inhibition, % at 16 µg/mL (by protocol). hit rate 0.25% among 86,000;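 active means mean growth activity at or below -80% and every replicate also at or below -80%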;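 further: 0% = DMSO wells and -100% = levofloxacin 16 µg/mL wells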
T cruzi growth: T. cruzi intracellular proliferation inhibitors, primary screen, cell-based, beta-gal Tulahuen parasites, NIH3T3 host, luminescence; AID 624255, 2012; T. cruzi beta-gal in NIH3T3, GalScreen luminescence, 90 h; hit rate 5.9% among 77,000; inhibition, % at 8.34 µM;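 active means mean inhibition above about 93%, with at least 55% of replicates each passing it, limit read from the data, passing the limit was not always enough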
An asterisk follows results filed as active; ? = inconclusive; / = not tested or not shown; ! = not confirmed by another sample. Shown are actives, neighbours in structure and some others; about 6.7% of the full set was active somewhere.

SMILES	Pf Dd2 inh	C diff HTS	T cruzi growth
COc1ccc(NC(=O)Nc2ccc3c(c2)C(=O)N([C@H](C)CO)C[C@H](C)[C@H](CN(C)CC2CCCCC2)OCCCC[C@H](C)O3)cc1	?	-14	93
COCC(=O)N1[C@H](C#N)[C@H](c2ccc(C3=CCCCC3)cc2)[C@H]1CO	6	-4	67
COc1ccc(S(=O)(=O)Nc2ccc3c(c2)C(=O)N([C@H](C)CO)C[C@H](C)[C@H](CN(C)S(=O)(=O)c2ccccc2)OCCCC[C@H](C)O3)cc1	-32	-10	/
C[C@@H](NC(=O)C[C@@H]1C=C[C@H](NC(=O)C2CCOCC2)[C@@H](CO)O1)c1ccccc1	3	-4	79
CC(=O)N1[C@@H](CO)[C@H](c2ccccc2)[C@@H]1CN(C(=O)NC(C)C)C1CCCC1	1	2	-2
COc1cccc(-c2ccc([C@@H]3[C@@H](CO)N4CCCCN(C(=O)NC(C)C)C[C@H]34)cc2)c1	46	-15	74
COc1ccccc1-c1ccc2c(c1)[C@H]1[C@H](CCN1C(=O)C1CC1)[C@H](CO)N2	-3	-1	88
C[C@H]1CN([C@@H](C)CO)C(=O)c2cc(-c3cccc(C#N)c3)cnc2O[C@H]1CN(C)Cc1ccc(F)cc1	33	1	-8
CCCN(C)C[C@H]1OCCCC[C@H](C)Oc2ccc(NS(=O)(=O)c3c(C)noc3C)cc2C(=O)N([C@@H](C)CO)C[C@@H]1C	-89*	-3	72
C[C@@H]1CCCCO[C@@H](CN(C)S(=O)(=O)c2ccccc2)[C@H](C)CN([C@@H](C)CO)C(=O)c2cc(NC(=O)Nc3ccccc3)ccc2O1	-28	/	20
C[C@@H]1CN([C@H](C)CO)C(=O)c2cc(NC(=O)Nc3ccc(C(F)(F)F)cc3)ccc2O[C@@H](C)CCCCO[C@H]1CN(C)Cc1ccccc1	-87*	42	92
C[C@H](CO)N1C[C@H](C)[C@H](CN(C)C(=O)Nc2ccc3c(c2)OCO3)Oc2ccc(NC(=O)c3ccncc3)cc2C1=O	2	/	38
O=C(C[C@H]1C[C@@H]2c3cc(NC(=O)Nc4ccccc4)ccc3O[C@@H]2[C@H](CO)O1)NCc1ccccc1	-88*	1	32
Cc1ccccc1S(=O)(=O)N(C)C[C@H]1OCc2ccccc2-c2c(n(C)c3ccccc23)C(=O)N([C@H](C)CO)C[C@H]1C	-84*	/	90
COCC(=O)Nc1ccc2c(c1)[C@H]1C[C@@H](CC(=O)NC3CCCC3)O[C@@H](CO)[C@H]1O2	15	-4	/
C[C@@H]1CN([C@@H](C)CO)C(=O)c2cc(NC(=O)Nc3cccc4ccccc34)ccc2O[C@@H](C)CCCCO[C@@H]1CN(C)S(=O)(=O)c1cn(C)cn1	-90*	8	19
COc1ccc2c3c([nH]c2c1)[C@H](CO)N(C)CC31CCN(S(=O)(=O)c2cccc(F)c2)CC1	-60	7	/
C[C@@H]1CN([C@H](C)CO)C(=O)c2cc(NC(=O)Nc3ccccc3)ccc2O[C@@H](C)CCCCO[C@@H]1CN(C)S(=O)(=O)c1ccccc1	-64	/	7
CN1C(=O)c2cc(NS(C)(=O)=O)ccc2OC[C@H]2O[C@H](CC(=O)N3CCOCC3)CC[C@@H]21	/	-3	-20
C[C@H]1CN([C@@H](C)CO)C(=O)c2cc(C#Cc3cccnc3)cnc2O[C@@H]1CN(C)Cc1ccccc1	-57	/	91
COc1ccc(CN2CC3(C2)CN(Cc2ccc4c(c2)OCO4)[C@@H](CO)c2[nH]c4cc(OC)ccc4c23)cc1	-84*	-12	/
CC(C)CC#Cc1ccc2c(c1)O[C@@H](CN(C)Cc1cncnc1)[C@H](C)CN([C@H](C)CO)S2(=O)=O	-34	-11	52
COc1ccc2c3c(n(C)c2c1)[C@H](CO)N(C(=O)Cc1ccccn1)CC31CCN(C)CC1	34	-6	/
CN(C)C(=O)c1ccc(-c2ccc3c(c2)[C@H]2[C@H](CCN2C(=O)C2CC2)[C@H](CO)N3C)cc1	-4	-8	18
Cc1ccc(S(=O)(=O)N(C)C[C@@H]2Oc3cc(C4=CCCC4)ccc3S(=O)(=O)N([C@H](C)CO)C[C@H]2C)cc1	-73	0	/
SMILES	Pf Dd2 inh	C diff HTS	T cruzi growth
COc1ccc2c3c(n(C)c2c1)[C@@H](CO)N(Cc1ccccc1OC)CC31CCN(C(=O)C2CC2)CC1	-83*	6	/
CN1CCN(C(=O)C[C@H]2C=C[C@H](NC(=O)Cc3ccccn3)[C@H](CO)O2)CC1	21	/	-24
O=C(C1CCCC1)N1CC(=O)N2[C@H](CO)[C@H](c3ccc(-c4cccnc4)cc3)[C@H]2C1	-90*	-6	/
O=C(C[C@H]1CC[C@H]2[C@@H](COC[C@@H](O)CN2C(=O)Nc2ccc(Cl)c(Cl)c2)O1)NC1CCC1	/	-99*!	-98
C[C@H]1CN([C@@H](C)CO)S(=O)(=O)c2ccc(C#CC3CCCCC3)cc2O[C@@H]1CN(C)C(=O)Cc1ccncc1	-68	/	83
CS(=O)(=O)Nc1ccc2c(c1)[C@@H]1C[C@@H](CC(=O)N3CCc4ccccc4C3)O[C@@H](CO)[C@@H]1O2	-3	-6	/
C[C@@H]1CN([C@H](C)CO)C(=O)c2cccc(NS(=O)(=O)c3ccc(F)cc3)c2O[C@@H]1CN(C)Cc1ccc(C(=O)Nc2ccccc2N)cc1	-86*	9	94
CO[C@H]1CN(C)C(=O)c2cc(NC(C)=O)ccc2OC[C@H](C)N(Cc2ccncc2)C[C@H]1C	-80*	/	-13
C[C@@H]1CN([C@@H](C)CO)C(=O)c2cccc(NC(=O)CCCCCC(=O)Nc3ccccc3N)c2O[C@@H]1CN(C)S(=O)(=O)c1ccc(F)cc1	-92*	-5	/
O=C(CC1CC1)N1CC2(C1)[C@H](c1ccccc1)[C@@H](CO)N2C(=O)c1cccnc1	-57	-6	/
C[C@@H]1CN([C@@H](C)CO)C(=O)c2cc(NS(=O)(=O)c3ccc(F)cc3)ccc2O[C@@H](C)CCCCO[C@@H]1CN(C)C	-30	0	93
C[C@H]1CCCCO[C@H](CN(C)S(=O)(=O)c2ccc(F)cc2)[C@@H](C)CN([C@@H](C)CO)C(=O)c2cc(NC(=O)CCC(F)(F)F)ccc2O1	/	-2	6
COc1cccc(CN2CC3(CN(Cc4ccccn4)C3)c3c([nH]c4cc(OC)ccc34)[C@H]2CO)c1	-87*	13	/
C[C@H]1CN([C@@H](C)CO)C(=O)c2cc(C3=CCCC3)cnc2O[C@@H]1CN(C)C(=O)Nc1ccc(C(F)(F)F)cc1	-54	-1	82
COc1ccccc1CN1CC2(C1)[C@H](c1ccccc1)[C@@H](CO)N2Cc1ccccc1	-90*	29	/
C[C@@H]1CN([C@H](C)CO)C(=O)c2cc(NC(=O)Nc3ccccc3)ccc2O[C@@H](C)CCCCO[C@H]1CN(C)Cc1ccc2c(c1)OCO2	-82*	26	62

High-throughput results: PubChem BioAssay, Broad Institute
